# Compounds without any hit were thinned out: in the full panel of roughly 83,000, 20% have a hit.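 Step 1: grow cells in 96-well plates. Step 2: add test compound at a single concentration. Step 3: incubate 48 h. Step 4: record percent growth.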 Unmarked numbers belong to inactive results. The source made the active and inactive calls. How the source made its calls: active means growth percent below 10; inactive means the rest.
# What was measured:
# Test in all cases: NCI-60 one-dose screen, 48 h (100 = growth as untreated, 0 = no growth, -100 = all killed)
# Details in all cases: 10 µM unless noted
# K-562 leukemia = test system: K-562 leukemia
# MDA-MB-231 breast = test system: MDA-MB-231 breast
# SF-268 CNS = test system: SF-268 CNS
# SF-295 CNS = test system: SF-295 CNS
# SF-539 CNS = test system: SF-539 CNS
# UACC-257 melanoma = test system: UACC-257 melanoma
# M14 melanoma = test system: M14 melanoma
# HCT-15 colon = test system: HCT-15 colon
# HT29 colon = test system: HT29 colon
# SNB-75 CNS = test system: SNB-75 CNS
# SNB-19 CNS = test system: SNB-19 CNS
# U251 CNS = test system: U251 CNS
# PC-3 prostate = test system: PC-3 prostate
# UACC-62 melanoma = test system: UACC-62 melanoma
# LOX IMVI melanoma = test system: LOX IMVI melanoma
# SK-MEL-28 melanoma = test system: SK-MEL-28 melanoma
# MALME-3M melanoma = test system: MALME-3M melanoma
# SK-MEL-5 melanoma = test system: SK-MEL-5 melanoma
Compound,growth (K-562 leukemia) [%],growth (MDA-MB-231 breast) [%],growth (SF-268 CNS) [%],growth (SF-295 CNS) [%],growth (SF-539 CNS) [%],growth (UACC-257 melanoma) [%],growth (M14 melanoma) [%],growth (HCT-15 colon) [%],growth (HT29 colon) [%],growth (SNB-75 CNS) [%],growth (SNB-19 CNS) [%],growth (U251 CNS) [%],growth (PC-3 prostate) [%],growth (UACC-62 melanoma) [%],growth (LOX IMVI melanoma) [%],growth (SK-MEL-28 melanoma) [%],growth (MALME-3M melanoma) [%],growth (SK-MEL-5 melanoma)
c1ccc(N2c3nc4ccccc4cc3Sc3cc4ccccc4nc32)nc1,85.7,68.4,80.8,96.1,111,87.8,109,95.6,104,109,97.8,85.7,72.5,78.4,84.1,115,,
O=C(COc1ccc(/C=C2\Oc3ccc4ccccc4c3C2=O)cc1)c1ccc([N+](=O)[O-])cc1,79.4,94.9,96.9,105,65.6,94,92.8,88.4,109,91.3,94.6,94.4,86.8,91.7,35.5,106,85.8,92.3%
CC(=O)c1ccccc1NC(=O)C(C)(c1ccccc1)c1ccccc1,72.5,88.8,92.6,86.1,105,85.9,99.9,104,91.1,81.1,97.1,91.6,66.8,70.9,,111,83,6.19% (active)
Cc1ccc(-c2cc(-c3ccccc3)n(-c3ccccc3)n2)cc1,81.2,112,98.3,156,115,98.1,110,106,96.7,99.4,95.4,97.7,99.6,88.2,99,98.2,87.6,106%
